# Measurements as given in PubChem BioAssay (NCATS).
# Inconclusive results are not listed. Activity calls are given as the source filed them. Unless noted, the call rests on the fitted dose curve.
# Columns and labels:
# [1] = molecular target: Cytochrome P450 3A4 (Homo sapiens) (UniProt P08684); test: qHTS Assay for Inhibitors and Substrates of Cytochrome P450 3A4 (AID 884; active means well fitted curve in the direction sought with a large enough effect; an effect the other way counts as inactive or inconclusive; further: nearly all actives have a fitted effect of over 50% in size; further: potency means the concentration at half of the fitted maximal effect; on activity change, negative = inhibition: on the % scale 0 is the no-effect control and ±100 the full control effect)
# Chain of Cytochrome P450 3A4 (Homo sapiens) (P08684 whole entry, looked up): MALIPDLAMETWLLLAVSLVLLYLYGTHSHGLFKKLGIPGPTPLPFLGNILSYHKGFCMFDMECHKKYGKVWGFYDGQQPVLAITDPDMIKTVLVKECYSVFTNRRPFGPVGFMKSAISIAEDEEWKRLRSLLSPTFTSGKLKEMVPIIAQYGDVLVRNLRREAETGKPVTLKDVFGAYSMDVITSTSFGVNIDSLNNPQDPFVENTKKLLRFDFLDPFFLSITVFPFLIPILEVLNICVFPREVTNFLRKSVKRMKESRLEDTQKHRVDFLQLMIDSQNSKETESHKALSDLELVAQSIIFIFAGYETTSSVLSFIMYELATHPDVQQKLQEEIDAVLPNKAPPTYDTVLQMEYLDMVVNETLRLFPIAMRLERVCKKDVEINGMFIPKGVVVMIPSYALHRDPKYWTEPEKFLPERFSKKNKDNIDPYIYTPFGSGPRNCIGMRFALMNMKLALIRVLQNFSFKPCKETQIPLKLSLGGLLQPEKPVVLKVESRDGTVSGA
# Summary of the method: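 20 nM human CYP3A4 with 25 uM Luciferin-PPXE (at KM) in 200 mM KPO4, preincubated 10 min with compound; NADPH regeneration started a 60 min RT reaction. Luciferin detected by luminescence, normalized to 57 uM ketoconazole as full inhibition.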
# [2] = molecular target: Cytochrome P450 3A4 (Homo sapiens) (UniProt P08684); test: qHTS Assay for Activators of Cytochrome P450 3A4 (AID 885; active means well fitted curve in the direction sought with a large enough effect; an effect the other way counts as inactive or inconclusive; further: nearly all actives have a fitted effect of over 65% in size)
# Summary of the method: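 Quantitative HTS format: compounds preincubated with 20nM human CYP3A4 and Luciferin-PPXE substrate at KM, reaction started by NADPH regeneration, stopped after 60 min, luciferase luminescence read 20 min later.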
# [3] = Confirmation and Secondary Assay for Modulators of Hemoglobin Beta Chain Splicing at IVS2 654 locus (AID 910; active means well fitted curve in the direction sought with a large enough effect; an effect the other way counts as inactive or inconclusive;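 further: HeLa cells stably carrying EGFP split by mutant beta-globin IVS2-654 intron; per-well total GFP intensity by laser scanning cytometry after 2-day treatment; % of control where 0% means no effect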)
# Summary of the method: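 Readout: per-well total peak green fluorescence (488 nm ex, 500–520 nm em) from objects 5–250 µm, reflecting correct splicing of an EGFP-654 reporter. Compounds were applied for 2 days at 37 °C to overnight-plated HeLa EGFP-654 cells; controls were DMSO and 500 nM IVS2-654 PNA.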
# [4] = Confirmation and Secondary Assay for Modulators of Hemoglobin Beta Chain Splicing at IVS2 705 locus (AID 930; active means well fitted curve in the direction sought with a large enough effect; an effect the other way counts as inactive or inconclusive;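 further: HeLa cells stably expressing the EGFP-705 splicing reporter; GFP fluorescence per well restored by corrected splicing of the IVS2-705 intron in EGFP; % of control where 0% means no effect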)
# Summary of the method: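 Assay measures total GFP intensity per well in HeLa EGFP-705 cells after 2 days with compound; mis-splicing normally truncates EGFP, so fluorescence indicates corrected splicing.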
# [5] = qHTS Assay for Lipid Storage Modulators (AID 1519); conditions: Drosophila S3 cells, BODIPY lipid droplet/cell ratio, laser cytometry, cells loaded with oleic acid; for activity change, negative = inhibition: at 57.5 µM (top of the series); on activity change, negative = inhibition: on the % scale 0 is the no-effect control and ±100 the full control effect
# Summary of the method: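 Cells seeded at 5,000 per well were treated with compounds over a concentration series and loaded with oleic acid (400 uM, as added). Lipid droplet fluorescence (488 nm excitation, 500-530 nm channel) was read by laser-scanning cytometry and normalized to 20 uM Triacsin C.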
# [6] = Confirmatory qHTS to identify inhibitors of SARS-CoV-2 cell entry (AID 1645844); further: nearly all actives have a fitted effect of over 45% in size; further: potency means the concentration at half of the fitted maximal effect
# Summary of the method: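 Luminescence from a luciferase reporter, read 48 hr after pseudotyped-particle addition, gives entry signal, normalised to spike-bearing PP wells and bald PP lacking fusion protein wells. Cells are Expi293F stably expressing human ACE2, compound-pretreated 1 hr.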
# [7] = Cytotoxicity counterscreen for inhibitors of SARS-CoV-2 cell entry (AID 1645845); conditions: outcome: dose series up to 57.1 µM unless noted; further: nearly all actives have a fitted effect of over 50% in size
# Summary of the method: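 48 h compound treatment (after 1 h preincubation), HEK293-ACE2 cells, 37 C/5% CO2; ATP luminescence endpoint; normalized to cell wells and media blanks.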
# [8] = Primary qHTS to identify inhibitors of SARS-CoV-2 cell entry (AID 1645846); conditions: SARS-CoV-2 pseudovirus cell entry assay, luminescence; activity change, negative = inhibition: at 57.1 µM (top of the series) unless noted; further: nearly all actives have a fitted effect of over 45% in size; further: potency means the concentration at half of the fitted maximal effect
# Summary of the method: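 Data are normalized to wells receiving SARS-CoV-2-S pseudoparticles and those given bald particles. Entry signal was luciferase luminescence in stable hACE2 Expi293F cells, 48 hr post-infection, after 1 hr compound pretreatment.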
# [9] = VSVG counterscreen qHTS to identify inhibitors of SARS-CoV-2 cell entry (AID 1645847); further: nearly all actives have a fitted effect of over 65% in size; further: potency means the concentration at half of the fitted maximal effect; on activity change, negative = inhibition: on the % scale 0 is the no-effect control and ±100 the full control effect
# Summary of the method: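 Counterscreen using VSV-G (not spike) pseudotyped MLV particles on ACE2-expressing Expi293F cells after 1 h compound preincubation; infection ran 48 h at 37 °C. Data normalized to VSV-G PP and bald-PP wells.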
# [10] = molecular target: Cytochrome P450 2D6 (Homo sapiens) (UniProt P10635); test: Cytochrome P450 family 2 subfamily D member 6 (CYP2D6) small molecule antagonists: luciferase biochemical (cell-free) qHTS assay (AID 1645840; active means well fitted curve in the direction sought with a large enough effect in the repeat runs; an effect the other way counts as inactive or inconclusive; further: on the % scale 0 is the no-effect control and ±100 the full control effect; nearly all actives have a fitted effect of over 55% in size)
# Chain of Cytochrome P450 2D6 (Homo sapiens) (P10635 whole entry, looked up): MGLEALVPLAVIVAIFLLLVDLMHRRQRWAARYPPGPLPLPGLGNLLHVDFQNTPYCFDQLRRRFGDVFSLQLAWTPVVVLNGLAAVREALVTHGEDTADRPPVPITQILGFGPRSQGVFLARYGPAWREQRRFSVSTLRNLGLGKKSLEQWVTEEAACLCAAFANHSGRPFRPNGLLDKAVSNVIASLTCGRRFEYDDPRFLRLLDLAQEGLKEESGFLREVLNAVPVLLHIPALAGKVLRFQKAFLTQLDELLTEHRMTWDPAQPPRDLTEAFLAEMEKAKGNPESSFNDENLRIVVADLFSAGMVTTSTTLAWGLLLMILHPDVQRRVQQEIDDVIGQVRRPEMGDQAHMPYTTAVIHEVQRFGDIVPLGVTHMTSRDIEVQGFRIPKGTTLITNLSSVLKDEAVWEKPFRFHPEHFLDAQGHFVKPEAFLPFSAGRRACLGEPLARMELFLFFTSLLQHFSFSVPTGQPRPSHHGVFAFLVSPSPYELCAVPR
# Summary of the method: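 P450-Glo luminescent screen: recombinant CYP2D6 enzyme–proluciferin substrate mix preincubated with compound 10 min at room temperature, then NADPH regeneration added for 1 h at room temperature. Detection reagent added for 20 min; luciferin light read as relative luminescence units.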
# [11] = molecular target: Cytochrome P450 2C9 (Homo sapiens) (UniProt P11712); test: Cytochrome P450 family 2 subfamily C member 9 (CYP2C9) small molecule antagonists: luciferase biochemical (cell-free) qHTS assay (AID 1645842; active means well fitted curve in the direction sought with a large enough effect in the repeat runs; an effect the other way counts as inactive or inconclusive; further: nearly all actives have a fitted effect of over 55% in size; further: potency means the concentration at half of the fitted maximal effect; on activity change, negative = inhibition: on the % scale 0 is the no-effect control and ±100 the full control effect)
# Chain of Cytochrome P450 2C9 (Homo sapiens) (P11712 whole entry, looked up): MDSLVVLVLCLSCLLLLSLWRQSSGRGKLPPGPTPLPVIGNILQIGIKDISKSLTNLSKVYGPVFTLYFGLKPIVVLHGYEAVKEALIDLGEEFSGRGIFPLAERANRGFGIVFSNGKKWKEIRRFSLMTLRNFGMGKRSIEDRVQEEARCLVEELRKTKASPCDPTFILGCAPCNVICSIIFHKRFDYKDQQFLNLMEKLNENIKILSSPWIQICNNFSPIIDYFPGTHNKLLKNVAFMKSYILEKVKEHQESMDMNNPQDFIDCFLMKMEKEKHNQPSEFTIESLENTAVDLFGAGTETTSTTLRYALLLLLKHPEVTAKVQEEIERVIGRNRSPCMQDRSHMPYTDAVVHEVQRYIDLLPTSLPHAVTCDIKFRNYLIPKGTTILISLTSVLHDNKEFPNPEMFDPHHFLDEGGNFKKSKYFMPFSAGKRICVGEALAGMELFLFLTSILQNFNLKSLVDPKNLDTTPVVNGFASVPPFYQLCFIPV
# Summary of the method: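 Luminescence, after 20 min with luciferin detection reagent, reflected CYP2C9 turnover during a 1 h NADPH-driven reaction at 37C. Enzyme-substrate mix contained 0.4% bovine serum albumin and was preincubated with compound 10 min at room temperature.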
# [12] = molecular target: Ubiquitin carboxyl-terminal hydrolase 1 (Homo sapiens) (UniProt O94782); test: Inhibitors of USP1/UAF1: Pilot qHTS (AID 504865; active means well fitted curve in the direction sought with a large enough effect; an effect the other way counts as inactive or inconclusive;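 further: rhodamine fluorescence freed from ubiquitin-rhodamine substrate followed over time; top concentration of the series differs between compounds; on the % scale 0 is the no-effect control and ±100 the full control effect; nearly all actives have a fitted effect of over 35% in size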)
# Chain of Ubiquitin carboxyl-terminal hydrolase 1 (Homo sapiens) (O94782 whole entry, looked up): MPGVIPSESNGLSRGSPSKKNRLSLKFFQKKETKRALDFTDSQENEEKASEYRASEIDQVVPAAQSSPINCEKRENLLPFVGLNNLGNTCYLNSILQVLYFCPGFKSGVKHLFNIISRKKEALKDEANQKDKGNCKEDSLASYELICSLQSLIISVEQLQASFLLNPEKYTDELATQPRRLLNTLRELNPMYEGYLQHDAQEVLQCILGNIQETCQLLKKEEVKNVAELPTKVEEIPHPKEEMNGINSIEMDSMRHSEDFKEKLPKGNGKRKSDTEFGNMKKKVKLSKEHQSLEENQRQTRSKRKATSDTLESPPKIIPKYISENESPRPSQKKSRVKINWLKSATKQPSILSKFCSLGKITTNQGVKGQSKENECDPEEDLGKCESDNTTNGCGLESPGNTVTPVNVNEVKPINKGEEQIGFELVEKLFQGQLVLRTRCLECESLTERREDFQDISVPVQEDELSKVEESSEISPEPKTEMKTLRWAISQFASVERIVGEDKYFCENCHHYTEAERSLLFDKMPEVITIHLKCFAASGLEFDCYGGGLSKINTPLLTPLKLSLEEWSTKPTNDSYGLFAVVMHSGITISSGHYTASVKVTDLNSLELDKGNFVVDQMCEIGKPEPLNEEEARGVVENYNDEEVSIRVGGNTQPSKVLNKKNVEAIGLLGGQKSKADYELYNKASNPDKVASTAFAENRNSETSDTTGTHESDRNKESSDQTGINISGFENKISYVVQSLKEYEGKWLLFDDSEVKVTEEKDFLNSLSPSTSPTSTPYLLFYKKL
# Summary of the method: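 Kinetic fluorescence assay: 1nM USP1/UAF1, 15 min compound preincubation, then 150nM Ub-Rho; 480/540 nm.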
# [13] = measured here: cell count channel max response
# [14] = measured here: lipid channel max response
smiles,measurement,setting,value
CC(=O)OC1CC(OC(C)=O)[C@]2(C)C(CC(OC(C)=O)[C@]3(C)C2CC[C@@]2(C)C(c4ccoc4)C(=O)C4O[C@]432)C1(C)C (some centres not stated),Potency,[1],3980 nM (active)
same,Potency,[2],inactive
same,Potency,[3],inactive
same,Potency,[4],inactive
same,"activity change, negative = inhibition",[5],-15.3% (inactive)
same,max response,[5]; [13],-13.1%
same,max response,[5]; [14],-24.4%
CC1(C)C(=O)C=C[C@@]2(C)C1CC(O)[C@]1(C)C2CC[C@@]2(C)C(c3ccoc3)OC(=O)C3O[C@]312 (some centres not stated),Potency,[1],3980 nM (active)
same,Potency,[2],inactive
same,Potency,[3],inactive
same,Potency,[4],inactive
same,"activity change, negative = inhibition",[5],-4.48% (inactive)
same,max response,[5]; [13],13.8%
same,max response,[5]; [14],11.5%
O=C(/C=C\n1cnc(-c2cc(C(F)(F)F)cc(C(F)(F)F)c2)n1)NNc1cnccn1,Potency,[6],3040 nM (active)
same,Potency,[7],inactive
same,Potency,[8],2820 nM (active)
same,Potency,[9],1710 nM (active)
O=C(Nc1cccnc1)c1cc(-c2ccnc(F)c2)ccc1OCc1ccccc1,Potency,[6],inactive
same,Potency,[7],inactive
same,"activity change, negative = inhibition",[8],-5.26%
same,Potency,[9],inactive
C=C1C[C@H]2C=Nc3cc(OCCCOc4cc5c(cc4OC)C(=O)N4CC(=C)C[C@H]4C=N5)c(OC)cc3C(=O)N2C1,Potency,[6],1.5 nM (active)
same,Potency,[7],inactive
same,Potency,[9],1.4 nM (active)
C=CC(=O)N[C@H]1CN(c2nc(Nc3cn(C)nc3OC)c3ncn(C)c3n2)C[C@@H]1F,Potency,[6],inactive
same,Potency,[7],inactive
same,Potency,[9],inactive
CN(C)[C@@H]1C(=O)C(C(N)=O)C(=O)[C@@]2(O)C(=O)C3C(=O)c4c(O)ccc(Cl)c4[C@@](C)(O)C3C[C@@H]12 (some centres not stated),Potency,[10],inactive
same,Potency,[11],inactive
COc1cc(OC)c(/C=C/S(=O)(=O)Cc2ccc(OC)c(OP(=O)(O)O)c2)c(OC)c1,Potency,[6],17.5 nM (active)
same,Potency,[7],inactive
same,"activity change, negative = inhibition",[8],-77.7%
same,Potency,[9],39.3 nM (active)
CC(C)(N)Cc1ccccc1,Potency,[11],inactive
CC(=O)Oc1ccc(Cl)c2cccnc12,Potency,[1],inactive
same,Potency,[3],inactive
same,Potency,[4],inactive
same,Potency,[12],inactive
same,Potency,[10],inactive
same,Potency,[11],inactive
COc1cc2c3c(n(CCCn4ccnc4)c(=O)c2cc1OC)-c1cc2c(cc1C3=O)OCO2,Potency,[6],48.2 nM (active)
same,Potency,[7],inactive
same,"activity change, negative = inhibition",[8],-94.4%
same,Potency,[9],60.7 nM (active)
Cc1[nH]c2ccc(F)cc2c1-c1nc2c3cccnc3c3ncccc3c2[nH]1,Potency,[6],555 nM (active)
same,Potency,[7],inactive
same,"activity change, negative = inhibition",[8],-96.1% [at 114 µM]
same,Potency,[9],1750 nM (active)
CCOc1ccc(NC(=O)Cn2cc(C(=O)c3ccccc3)c3ccccc32)cc1,Potency,[11],16900 nM (active)
CCN(CCCOc1ccc2c(Nc3cc(CC(=O)Nc4cccc(F)c4)[nH]n3)ncnc2c1)CCOP(=O)(O)O,Potency,[6],34.1 nM (active)
same,Potency,[7],inactive
same,"activity change, negative = inhibition",[8],-62.3%
same,Potency,[9],76.4 nM (active)
NC(=O)/C(=C/n1cnc(-c2cc(C(F)(F)F)cc(C(F)(F)F)c2)n1)c1cncnc1,Potency,[6],607 nM (active)
same,Potency,[7],inactive
same,Potency,[8],1260 nM (active)
same,Potency,[9],108 nM (active)
O=C(Nc1cc(Oc2cc(F)c(NC(=O)C3(C(=O)Nc4ccc(F)cc4)CC3)cc2F)ccn1)C1CC1,Potency,[6],21500 nM (active)
same,Potency,[7],inactive
same,"activity change, negative = inhibition",[8],-38.1%
same,Potency,[9],15200 nM (active)
